Assay results as given in PubChem BioAssay (EPA / NIEHS).
Activity calls are given as the source filed them. The calls were made as follows: active = hit-call score of the fitted dose curve at least 0.9, where 1 is the maximum; inactive = score below 0.9.

How the values were obtained:
[1] = read-out: Cytochrome P450 (CYP1A1), CYP1A1 (gene 1543); test: LTEA_HepaRG_CYP1A1: Life Technologies and Expression Analysis (LTEA) Assay for Cytochrome P450 (CYP1A1) using HepaRG (AID 2283454); details: mRNA level, 48 h; actives raise or lower the signal
Method in brief: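 Using HepaRG cultures with 0.5% DMSO as vehicle, eight-concentration exposures (max 100 uM) lasted 48 h. Transcript levels were measured by TaqMan qRT-PCR and normalized to ACTB, GAPDH and POLR2A.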

[2] = read-out: CFLAR gene, CFLAR (gene 8837); test: LTEA_HepaRG_CFLAR: Life Technologies and Expression Analysis (LTEA) Assay for CFLAR gene using HepaRG (AID 2283455); details: mRNA level, 48 h; actives raise or lower the signal
Method in brief: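 Gain- or loss-of-signal changes in CFLAR transcript were fitted bidirectionally relative to 0.5% DMSO. Cells (HepaRG, duplicate wells) were dosed for 48 h across eight half-log concentrations topping at 100 uM; quantitation by TaqMan qRT-PCR.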

[3] = read-out: Forkhead box O1 (FOXO1), FOXO1 (gene 2308); test: LTEA_HepaRG_FOXO1: Life Technologies and Expression Analysis (LTEA) Assay for Forkhead box O1 (FOXO1) using HepaRG (AID 2283456); details: mRNA level, 48 h; actives raise or lower the signal
Method in brief: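 Using one lot of HepaRG hepatic cells kept in 0.5% DMSO, the team applied test chemicals in duplicate, half-log dilutions from 100 uM, for 48 h. Expression, normalised to ACTB/GAPDH/POLR2A, was compared with vehicle in either direction.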

[4] = read-out: growth arrest and DNA damage 45 (GADD45A), GADD45A (gene 1647); test: LTEA_HepaRG_GADD45A: Life Technologies and Expression Analysis (LTEA) Assay for growth arrest and DNA damage 45 (GADD45A) using HepaRG (AID 2283458); details: mRNA level, 48 h; actives raise or lower the signal
Method in brief: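 Eight-point concentration-response in HepaRG cells: 48 h chemical exposure, 0.5% DMSO vehicle, top dose 100 uM. Normalized qRT-PCR mRNA readout with bidirectional fitting relative to DMSO.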

[5] = read-out: Forkhead box O3 (FOXO3), FOXO3 (gene 2309); test: LTEA_HepaRG_FOXO3: Life Technologies and Expression Analysis (LTEA) Assay for Forkhead box O3 (FOXO3) using HepaRG (AID 2283459); details: mRNA level, 48 h; actives raise or lower the signal
Method in brief: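 Gene-expression endpoint: FOXO3 transcript level by qRT-PCR in HepaRG cultures treated 48 h with chemicals up to 100 uM (half-log, 0.5% DMSO vehicle).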

[6] = read-out: ABC Transporter (ABCB1), ABCB1 (gene 5243); test: LTEA_HepaRG_ABCB1: Life Technologies and Expression Analysis (LTEA) Assay for ABC Transporter (ABCB1) using HepaRG (AID 2283460); details: mRNA level, 48 h; actives raise or lower the signal
Method in brief: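 Human liver HepaRG line treated 48 h with up to 100 uM compound (eight half-log points, 0.5% DMSO); ABCB1 mRNA change fitted bidirectionally against DMSO controls.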

[7] = read-out: growth arrest and DNA damage 45 (GADD45B), GADD45B (gene 4616); test: LTEA_HepaRG_GADD45B: Life Technologies and Expression Analysis (LTEA) Assay for growth arrest and DNA damage 45 (GADD45B) using HepaRG (AID 2283461); details: mRNA level, 48 h; actives raise or lower the signal
Method in brief: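 Human HepaRG monolayers receive chemicals for 48 h at eight half-log concentrations, highest 100 uM, in 0.5% DMSO. Expression is measured by TaqMan qRT-PCR and normalized to ACTB, GAPDH and POLR2A.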

[8] = read-out: ABC Transporter (ABCC3), ABCC3 (gene 8714); test: LTEA_HepaRG_ABCC3: Life Technologies and Expression Analysis (LTEA) Assay for ABC Transporter (ABCC3) using HepaRG (AID 2283462); details: mRNA level, 48 h; actives raise or lower the signal
Method in brief: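 Transcriptional change of ABCC3 in HepaRG after 48 h treatment, determined by qRT-PCR normalized to endogenous controls. Concentrations spanned eight half-log steps to 100 uM in 0.5% DMSO.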

[9] = read-out: ABC Transporter (ABCB11), ABCB11 (gene 8647); test: LTEA_HepaRG_ABCB11: Life Technologies and Expression Analysis (LTEA) Assay for ABC Transporter (ABCB11) using HepaRG (AID 2283463); details: mRNA level, 48 h; actives raise or lower the signal
Method in brief: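 Using HepaRG cultures held in 0.5% DMSO, chemicals were tested at half-log dilutions from 100 uM for 48 h. Induction or suppression of ABCB11 mRNA, normalized to ACTB, GAPDH and POLR2A, was fitted bidirectionally against vehicle.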

[10] = read-out: ABC Transporter (ABCC2), ABCC2 (gene 1244); test: LTEA_HepaRG_ABCC2: Life Technologies and Expression Analysis (LTEA) Assay for ABC Transporter (ABCC2) using HepaRG (AID 2283464); details: mRNA level, 48 h; actives raise or lower the signal
Method in brief: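 After plating and 48 h culture, HepaRG medium is replaced with serum-free induction medium and chemicals are added (8 concentrations, max 100 uM, 0.5% DMSO) for 48 h. Total RNA then undergoes qRT-PCR for ABCC2 with housekeeping normalization.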

[11] = read-out: Broad substrate specificity ATP-binding cassette transporter ABCG2 (Homo sapiens) (UniProt Q9UNQ0); test: LTEA_HepaRG_ABCG2: Life Technologies and Expression Analysis (LTEA) Assay for ABC Transporter (ABCG2) using HepaRG (AID 2283465); details: mRNA level, 48 h; actives raise or lower the signal
Method in brief: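 Gene expression of ABCG2 in HepaRG liver cells is quantified by qRT-PCR following 48 h exposure across an eight-point series topping at 100 uM. Values come from bidirectional fitting relative to DMSO vehicle.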

[12] = read-out: Peroxisomal acyl-coenzyme A oxidase 1 (ACOX1) gene, ACOX1 (gene 51); test: LTEA_HepaRG_ACOX1: Life Technologies and Expression Analysis (LTEA) Assay for Peroxisomal acyl-coenzyme A oxidase 1 (ACOX1) gene using HepaRG (AID 2283467); details: mRNA level, 48 h; actives raise or lower the signal
Method in brief: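 Human HepaRG hepatic cultures, 48 h treatment with test chemicals up to 100 uM. ACOX1 expression read by qRT-PCR relative to 0.5% DMSO vehicle.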

[13] = read-out: Alkaline Phosphatase, Placental (ALPP) gene, ALPP (gene 250); test: LTEA_HepaRG_ALPP: Life Technologies and Expression Analysis (LTEA) Assay for Alkaline Phosphatase, Placental (ALPP) gene using HepaRG (AID 2283468); details: mRNA level, 48 h; actives raise or lower the signal;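 as to AC50: differentiated human HepaRG liver cells in serum-free induction medium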
Method in brief: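 Using human liver HepaRG cells, chemicals are tested in duplicate over 48 h at half-log concentrations topping at 100 uM; phenobarbital 1 mM serves as induction control. ALPP mRNA change by qRT-PCR, bidirectional fit against vehicle.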

[14] = read-out: Bcl-2 (BAX) gene, BAX (gene 581); test: LTEA_HepaRG_BAX: Life Technologies and Expression Analysis (LTEA) Assay for Bcl-2 (BAX) gene using HepaRG (AID 2283470); details: mRNA level, 48 h; actives raise or lower the signal
Method in brief: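 Human HepaRG cells treated in duplicate for 48 h across eight concentrations (max 100 uM, 0.5% DMSO); BAX expression measured by qRT-PCR.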

[15] = read-out: adenosine kinase (ADK) gene, ADK (gene 132); test: LTEA_HepaRG_ADK: Life Technologies and Expression Analysis (LTEA) Assay for adenosine kinase (ADK) gene using HepaRG (AID 2283471); details: mRNA level, 48 h; actives raise or lower the signal
Method in brief: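 HepaRG (human liver), 48 h chemical exposure, 8-pt half-log series, top 100 uM, 0.5% DMSO vehicle. Readout: ADK mRNA by qRT-PCR vs housekeeping genes; bidirectional curve fit relative to DMSO baseline.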

[16] = read-out: Alpha-fetoprotein (AFP) gene, AFP (gene 174); test: LTEA_HepaRG_AFP: Life Technologies and Expression Analysis (LTEA) Assay for Alpha-fetoprotein (AFP) gene using HepaRG (AID 2283472); details: mRNA level, 48 h; actives raise or lower the signal
Method in brief: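 Measures AFP mRNA change in HepaRG after 48 h chemical exposure (8 half-log concentrations, highest 100 uM, 0.5% DMSO). Fold change relative to DMSO, fitted in both directions.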

BCL2L11 (gene 10018) = test: LTEA_HepaRG_BCL2L11: Life Technologies and Expression Analysis (LTEA) Assay for Bcl-2 (BCL2L11) gene using HepaRG (AID 2283473); details: mRNA level, 48 h; actives raise or lower the signal
Method in brief: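 Human hepatic HepaRG cultures are treated 48 h with test chemicals (maximum 100 uM, 0.5% DMSO vehicle). Expression of BCL2L11 is measured by qRT-PCR against ACTB, GAPDH and POLR2A, with activity in either direction scored relative to vehicle.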

[17] = read-out: Bcl-2 (BAD) gene, BAD (gene 572); test: LTEA_HepaRG_BAD: Life Technologies and Expression Analysis (LTEA) Assay for Bcl-2 (BAD) gene using HepaRG (AID 2283469); details: mRNA level, 48 h; actives raise or lower the signal
Method in brief: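 Activity values reflect up- or down-regulation of BAD mRNA in human HepaRG hepatic cells treated 48 h in serum-free medium, with eight-point half-log dosing capped at 100 uM and 0.5% DMSO vehicle.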

[18] = CEETOX_H295R_TESTO: CeeTox H295R High-throughput Steroidogenesis Assay for Testosterone (TESTO) (AID 2283457); details: actives raise or lower the signal;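 as to AC50: cells exposed to chemicals for 48 h before medium collection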
Method in brief: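 Steroidogenesis in H295R cells following OECD 456 with minor changes; 48 h exposure. Medium testosterone by HPLC-MS/MS, DMSO as baseline, with MTT viability run in parallel.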

[19] = read-out: ATP-citrate lyase (ACLY), ACLY (gene 47); test: LTEA_HepaRG_ACLY: Life Technologies and Expression Analysis (LTEA) Assay for ATP-citrate lyase (ACLY) using HepaRG (AID 2283466); details: mRNA level, 48 h; actives raise or lower the signal
Method in brief: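 ACLY expression changes in human HepaRG liver cells are quantified by qRT-PCR after 48 h exposure to test chemicals (maximum 100 uM, half-log steps). Values are fitted in both directions relative to 0.5% DMSO vehicle.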

Measured: AC50

Broad substrate specificity ATP-binding cassette transporter ABCG2 (Homo sapiens), sequence (Q9UNQ0 whole entry, looked up): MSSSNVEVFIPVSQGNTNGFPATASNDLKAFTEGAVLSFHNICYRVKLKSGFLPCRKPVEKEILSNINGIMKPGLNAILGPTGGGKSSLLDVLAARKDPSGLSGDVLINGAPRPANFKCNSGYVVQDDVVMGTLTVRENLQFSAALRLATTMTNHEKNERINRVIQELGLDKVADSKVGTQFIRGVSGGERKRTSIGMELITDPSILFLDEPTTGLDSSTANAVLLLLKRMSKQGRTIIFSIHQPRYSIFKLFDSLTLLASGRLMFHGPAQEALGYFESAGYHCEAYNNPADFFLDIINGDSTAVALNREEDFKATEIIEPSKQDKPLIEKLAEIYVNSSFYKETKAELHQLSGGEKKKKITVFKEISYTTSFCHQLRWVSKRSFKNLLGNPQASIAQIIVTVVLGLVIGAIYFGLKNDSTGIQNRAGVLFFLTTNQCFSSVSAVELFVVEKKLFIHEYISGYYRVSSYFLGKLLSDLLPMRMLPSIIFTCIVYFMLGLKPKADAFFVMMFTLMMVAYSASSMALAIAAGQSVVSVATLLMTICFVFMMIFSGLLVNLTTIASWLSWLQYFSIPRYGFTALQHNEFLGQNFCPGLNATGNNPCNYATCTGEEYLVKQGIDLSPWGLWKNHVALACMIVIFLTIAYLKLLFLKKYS

C[Si](Cn1cncn1)(c1ccc(F)cc1)c1ccc(F)cc1
inactive: [4] | [5] | [6] | [7] | [8] | [15] | BCL2L11 (gene 10018)
active: [1] 5.08 µM | [2] 50 µM | [3] 74.6 µM | [9] 34.5 µM | [10] 50 µM | [11] 16.3 µM | [12] 40.9 µM | [13] 50 µM | [14] 78.9 µM | [16] 25.4 µM

CC(C)[C@H](C(=O)O[C@H](C#N)c1cccc(Oc2ccccc2)c1)c1ccc(Cl)cc1
active: [1] 34.8 µM | [6] 23.2 µM | [10] 50 µM | [11] 37 µM | [16] 24.7 µM
not listed: [18] | [19]
inactive: all other assays above

CCOP(=O)(NC(C)C)Oc1ccc(SC)c(C)c1 (stereo not drawn)
active: [1] 50 µM | [18] 26.2 µM | [9] 5.28 µM | [16] 16.5 µM
not listed: [11] | [19]
inactive: all other assays above

CCC(CC)Nc1c([N+](=O)[O-])cc(C)c(C)c1[N+](=O)[O-]
active: [1] 29.8 µM | [11] 60.6 µM | [16] 50 µM
not listed: [18] | [19]
inactive: all other assays above

CCCSP(=O)(OCC)SCCC
active: [1] 40.8 µM | [10] 20.3 µM
not listed: [11] | [19]
inactive: all other assays above

CC(C)=CC1C(C(=O)OCN2C(=O)C3=C(CCCC3)C2=O)C1(C)C (stereo not drawn)
active: [1] 50 µM
not listed: [18]
inactive: all other assays above

CCOC(=O)CC(SP(=O)(OC)OC)C(=O)OCC (stereo not drawn)
active: [1] 30.8 µM | [9] 22.7 µM
not listed: [18]
inactive: all other assays above

COc1cc(OC)nc(Sc2cccc(Cl)c2C(=O)O)n1
not listed: [18] | [19]
inactive: all other assays above

COc1cccc(C(=O)NN(C(=O)c2cc(C)cc(C)c2)C(C)(C)C)c1C
active: [1] 50 µM | [6] 4.33 µM | [9] 19.5 µM | [10] 8.52 µM | [11] 16.7 µM | [16] 7.69 µM
not listed: [18]
inactive: all other assays above

O=[N+]([O-])c1cc(C(F)(F)F)c(Cl)c([N+](=O)[O-])c1Nc1ncc(C(F)(F)F)cc1Cl
inactive: [3] | [6] | [7] | [17] | [14]
active: [1] 9.68 µM | [2] 40.9 µM | [4] 33.6 µM | [5] 35.6 µM | [8] 13.2 µM | [9] 15.8 µM | [10] 67.9 µM | [11] 50 µM | [19] 50 µM | [12] 60.2 µM | [13] 9.95 µM | [15] 50 µM | [16] 23 µM | BCL2L11 (gene 10018) 66.3 µM

CNC(=O)ON=C(SC)C(=O)N(C)C
not listed: [11]
inactive: all other assays above

Nc1nc(N)nc(NC2CC2)n1
active: [1] 50 µM
not listed: [18] | [19]
inactive: all other assays above

CSC1=N[C@@](C)(c2ccccc2)C(=O)N1Nc1ccccc1
inactive: [1] | [2] | [5] | [6] | [7] | [17] | [14] | [15]
active: [3] 31.2 µM | [4] 32 µM | [8] 23.2 µM | [9] 31.4 µM | [10] 83.6 µM | [11] 13.2 µM | [12] 27.3 µM | [13] 13.3 µM | [16] 35.2 µM | BCL2L11 (gene 10018) 12.6 µM
